The values that follow come from ChEMBL document CHEMBL2218924, “A broad activity screen in support of a chemogenomic map for kinase signalling research and drug discovery” (Biochem J, 2013).

For assay [1], the target named is RAC-alpha serine/threonine-protein kinase (Homo sapiens) (UniProt P31749). The settings on record: at 1 µM.
The target is the same in assay [2]. The settings on record: at 10 µM.

Chain of RAC-alpha serine/threonine-protein kinase (Homo sapiens) (P31749 whole entry): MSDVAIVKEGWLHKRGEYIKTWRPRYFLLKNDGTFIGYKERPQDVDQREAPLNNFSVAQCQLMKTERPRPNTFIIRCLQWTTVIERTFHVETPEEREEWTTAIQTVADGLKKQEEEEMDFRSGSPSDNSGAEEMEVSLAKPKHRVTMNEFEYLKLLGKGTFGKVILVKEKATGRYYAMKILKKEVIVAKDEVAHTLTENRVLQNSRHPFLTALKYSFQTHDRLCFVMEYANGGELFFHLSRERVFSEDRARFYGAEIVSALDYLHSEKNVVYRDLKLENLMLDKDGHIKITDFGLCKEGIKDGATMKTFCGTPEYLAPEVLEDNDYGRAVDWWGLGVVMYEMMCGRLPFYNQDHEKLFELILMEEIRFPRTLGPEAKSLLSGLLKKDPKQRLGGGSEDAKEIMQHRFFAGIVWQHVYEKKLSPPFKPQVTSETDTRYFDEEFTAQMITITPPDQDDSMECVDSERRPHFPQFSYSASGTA

As for `COc1cc2nccc(Oc3ccc(NC(=O)Nc4cc(C)on4)c(Cl)c3)c2cc1OC`, the residual activity (commonly the signal under treatment as a percentage of the control signal) worked out at 97% in assay [1] and 101% in assay [2].

As for `Cc1nc2cc3nc(-c4cccs4)cnc3cc2n1C`, the values for the residual activity in assay [1] and in assay [2] were 100% and 105%, respectively.

For the molecule `COc1ccc2c(c1)c(C1=C(c3c[nH]c4ccccc34)C(=O)NC1=O)cn2CCCN(C)C`, the residual activity was found to be 110% in assay [1] and 120% in assay [2].

With `Cc1ccc(NC2=CC(=O)c3sc(C)nc3C2=O)cc1`, the residual activity in assay [1] amounted to 111%; in assay [2] it was 107%.

As to `CC(C)(C)c1nc2c3ccc(F)cc3c3c(=O)[nH]ccc3c2[nH]1`, the residual activity worked out at 98% in assay [1] and 104% in assay [2].

For `O=C1NC(=O)/C(=C/c2ccc3c(c2)OC(F)(F)O3)S1`, the results for the residual activity in assay [1] and in assay [2] were 102% and 111%, respectively.

On to `COc1ccc(C(=O)Nc2sc3c(c2C(N)=O)CCCC3)cc1OC`, for which the residual activity in assay [1] was found to be 103%; in assay [2], 109%.

Consider `COc1cc2ncnc(Nc3ccc(O)c(Br)c3)c2cc1OC`, for which the residual activity in assay [1] worked out at 107%; in assay [2] it was 105%.

Turning to `Nc1ncnc2c1cnn2-c1ccccc1`, the residual activity in assay [1] and in assay [2] was 96% in each case.

Turning to `O=c1cc(-c2cccc3c2Sc2ccccc2S3)oc(N2CCOCC2)c1`, the residual activity in assay [1] was 99%; in assay [2], 103%.

For `O=Nc1c(-c2c(O)[nH]c3ccccc23)[nH]c2ccccc12`, the residual activity came to 107% in assay [1] and 98% in assay [2].

For the molecule `O=C1NC(=O)C(c2cn(CCCn3ccnc3)c3ccccc23)=C1Nc1ccccc1`, the values for the residual activity in assay [1] and in assay [2] were 104% and 102%, respectively.

`CC#CC(=O)Nc1cc2c(Nc3ccc(F)c(Cl)c3)ncnc2cn1`: the residual activity in assay [1] was found to be 101%; in assay [2] it was 107%.

For the molecule `NC(=O)c1ccc2[nH]c(-c3ccc(Oc4ccc(Cl)cc4)cc3)nc2c1`, the residual activity in assay [1] amounted to 109%; in assay [2], 112%.

Regarding `Cn1cnc2cc3c(Nc4cccc(Br)c4)ncnc3cc21`, the residual activity came out at 95% in assay [1] and 109% in assay [2].

As to `Oc1c2ccccc2c2c3c(cccc13)N=N2`, in assay [2], the residual activity worked out at 110%.

Consider `COc1cc2ncnc(Nc3ccc(NC(=O)c4ccccc4)cc3)c2cc1OC`, for which the results for the residual activity in assay [1] and in assay [2] were 105% and 110%, respectively.

For `CCN(CC)CCCCN1c2ccccc2Oc2ccc(Cl)cc21`, the residual activity in assay [1] and in assay [2] was 104% each time.

On to `Oc1ccc(Nc2nc(-c3ccc(Cl)cc3)cs2)cc1`, for which the figures for the residual activity in assay [1] and in assay [2] were 124% and 94%, respectively.

Consider `NC(=O)Nc1sc(-c2ccc(F)cc2)cc1C(N)=O`, for which the residual activity in assay [1] is 114%; in assay [2], 109%.

Take `CC(C)(C)n1nc(Cc2cccc3ccccc23)c2c(N)ncnc21`: the residual activity was 96% in assay [1] and 107% in assay [2].

Turning to `CC(=O)c1ccc(N2CCOCC2)cc1O`, the residual activity in assay [1] stood at 101%; in assay [2] it was 111%.

Take `Cc1cc(Nc2nc(-c3ccccc3)nc3ccccc23)n[nH]1`: the residual activity in assay [1] is 113%; in assay [2], 101%.

`NCCNc1ncc(C(N)=O)c(Nc2cccc(C(F)(F)F)c2)n1`: the residual activity in assay [2] is 112%.

For `Cn1c2ccccc2c2c3c(c4c5ccccc5n(CCC#N)c4c21)CNC3=O`, the residual activity in assay [1] worked out at 106%; in assay [2] it was 105%.

With `O=C(Nc1cccc(Nc2nccc(Nc3cccc(C(F)(F)F)c3)n2)c1)C1CC1`, the residual activity in assay [1] stood at 103%; in assay [2] it was 104%.

With `O=C1NC(=O)c2cc(Nc3ccc(F)cc3)c(Nc3ccc(F)cc3)cc21`, the residual activity in assay [1] was found to be 101%; in assay [2] it was 107%.

In the case of `c1ccc2c(-c3ccncc3)c[nH]c2c1`, the residual activity in assay [1] is 103%; in assay [2], 104%.

Turning to `CC(C)n1cnc2/c(=N/c3cccc(Cl)c3)nc(NCCO)[nH]c21`, the residual activity came out at 111% in assay [1] and 109% in assay [2].

In the case of `Oc1n[nH]c2nnc(-c3c(-c4ccccc4)nn4ccccc34)cc12`, the figures for the residual activity in assay [1] and in assay [2] were 105% and 111%, respectively.

With `COc1cc2ncnc(N3CCN(C(=O)Nc4ccc(Oc5ccccc5)cc4)CC3)c2cc1OC`, the residual activity amounted to 106% in assay [1] and 107% in assay [2].

Regarding `Nc1ccc2ncnc(NCCc3ccc(Oc4ccccc4)cc3)c2c1`, the residual activity was determined as 110% in assay [1] and 108% in assay [2].

Take `CC(=O)O/N=C1\C(=C2\C(=O)Nc3cc(Br)ccc32)Nc2ccccc21`: the results for the residual activity in assay [1] and in assay [2] were 115% and 109%, respectively.

With `Oc1ccc(-c2nc(-c3ccc(F)cc3)c(-c3ccncc3)[nH]2)cc1`, the residual activity turned out to be 113% in assay [1] and 112% in assay [2].

With `Nc1ncnc2c1c(-c1ccc(Oc3ccccc3)cc1)cn2C1CCCC1`, the residual activity in assay [1] came out at 105%; in assay [2], 111%.

With `O=S(=O)(NCCNC/C=C/c1ccc(Br)cc1)c1cccc2cnccc12`, the residual activity in assay [2] stood at 22%.

For `Cn1nc2c3c(cccc31)C(=O)c1ccccc1-2`, the residual activity in assay [1] was 111%; in assay [2], 108%.

For `COc1ccc(CNc2nc(N(CCO)CCO)nc3c2ncn3C(C)C)cc1`, the residual activity in assay [1] turned out to be 118%; in assay [2], 111%.

As to `O=C(Nc1cccc(Nc2cc(Nc3cccc(C(F)(F)F)c3)ncn2)c1)C1CC1`, the results for the residual activity in assay [1] and in assay [2] were 96% and 99%, respectively.
